This note sets out measurements from PubChem BioAssay AID743364 (National Center for Advancing Translational Sciences (NCATS), 2014).

A number with no mark means an inactive call. Calls follow the shape of the dose curve; as a rule, active = well fitted curve in the direction sought with a large enough effect; inactive = no such curve, though single readings can be large or run the other way.

The assay can be described thus: qHTS profiling of inhibitors of Plasmodium falciparum (3D7) proliferation (acoustic dispense). The settings on record: P. falciparum 3D7 in erythrocytes, SYBR Green, 72 h; series mostly up to 49.8 µM; activity change: at the top concentration. From the text: Plasmodium falciparum is a virulent malarial parasite that kills 1-2 million people worldwide each year. Transmitted by mosquitoes, the sporozoite form of the parasite enters the blood stream to infect hepatocytes, where they become merozoites that infect red blood cells (erythrocytes). Within erythrocytes, merozoites begin a […] cycle of growth and division, after which the parasite is released to infect new red blood cells. Gametocytes, which form within erythrocytes as well, circulate in the bloodstream and are ingested by the mosquito, thereby completing the life cycle. To profile malarial isolates for differential chemical responses and to identify inhibitors of malarial growth, an assay that measures P. falciparum growth and replication within erythrocytes was employed. This assay uses a DNA binding fluorescent dye (SYBR Green) to detect parasite DNA following cell lysis. Because mature erythrocytes lack DNA, only Plasmodium-derived DNA is detected.
The SYBR Green viability assay was adapted from a method described previously (Plouffe et al., 2008). For screening 3 ul culture medium was dispensed into 1536 well black clear bottom plates (Aurora Biotechnologies) using a Multidrop Combi (Thermo Fisher Scientific Inc.), 23 nL of compounds in DMSO were added by an acoustic dispenser (EDC Biosystems), and 5 ul of erythrocytes infected with P. falciparum (0.3% parasitemia, 2.5% hematocrit final concentration) were added. The plates were incubated at 37 C in a humidified incubator in 5% CO2 for 72 h, and 2 ul lysis buffer (20 mM Tris HCl, 10 mM EDTA, 0.16% saponin, 1.6% triton X, 10X SYBR Green I supplied as 10,000X […] by Invitrogen) was added to each well. The plates were mixed for 25 sec with gentle shaking and incubated overnight at room temperature in the dark. The following morning, fluorescence intensity at 485(14) nm excitation and 535(25) nm emission wavelengths was measured on an EnVision (Perkin Elmer) plate reader. Plate reads were normalized relative to the control inhibitor (0.29 uM artemisinin) and vehicle (DMSO) wells present on each plate and then corrected by an algorithm using vehicle-only control plates at the beginning and end of the compound plate stack.
For the compound `CC1=C(O)C(=O)C=C2C1=CC=C1[C@@]2(C)CC[C@@]2(C)[C@@H]3C[C@](C)(C(=O)O)CC[C@]3(C)CC[C@]12C`, the “activity change” value was 2.81%. The same measure for `CC(=Cc1csc(C)n1)[C@@H]1C[C@H]2O[C@@H]2CCC[C@H](C)[C@@H](O)[C@@H](C)C(=O)C(C)(C)[C@@H](O)CC(=O)O1`: 0.503%; for `O=c1[nH]c2ccc(Cl)cc2c(N[C@@H]2CN3CCC2CC3)c1-c1nc2ccccc2[nH]1`: 0.942%. In the case of `CC(=O)N(O)CCCP(=O)(O)O`, the “activity change” value is 9.16%. The value for `O=C(C[C@@H]1NCCC[C@@H]1O)Cn1cnc2ccccc2c1=O` was -1.69%; that for `C[C@@H]1C[C@@H]([C@H](O)CC2CC(=O)NC(=O)C2)C(=O)[C@@H](C)C1` was -0.385%. The same measure for `CO[C@H]1CCC(O[C@H]2C[C@H]([C@]3(C)CC[C@]4(C[C@H](O)[C@@H](C)[C@@H]([C@@H](C)C=C(C)C(=O)[C@H](C)C[C@H](C)C(=O)O)O4)O3)O[C@]3(O[C@@H]([C@H]4O[C@@](O)(CO)[C@H](C)C[C@H]4C)C[C@H]3C)[C@H]2C)O[C@H]1C` (stereo not given in full): -0.523%. The value for `C[C@H]1CCCC=CC2C[C@H](O)C[C@@H]2[C@H](O)C=CC(=O)O1` (stereo not given in full) was -0.681%; that for `CN1C(=O)C[C@H](C(=O)N[C@@H](Cc2cnc[nH]2)C(=O)N2CCC[C@@H]2C(N)=O)NC1=O` was 94.2%. `CC(=O)Nc1nnc(S(N)(=O)=O)s1`: the “activity change” value is 67.7%. The same measure for `COC1=CC(C)=C[C@@H](C)[C@@H](O)[C@@H](C)CC(C)=CC=C[C@H](OC)[C@H]([C@@H](C)[C@@H](O)[C@H](C)[C@@]2(O)C[C@@H](O)[C@H](C)[C@@H](C(C)C)O2)OC1=O`: 1.19%.

For the compound `CC(C)(N)CNC(=O)CC1CCC2(CC1)OOC1(O2)C2CC3CC(C2)CC1C3` (stereo not given), the “activity change” value is 0.389%.

With `C[C@]12O[C@H](C[C@@]1(O)C(=O)O)n1c3ccccc3c3c4c(c5c6ccccc6n2c5c31)CNC4=O`, the activity change is 0.751% [at 4.15 µM]. The value for `COC(=O)[C@@]1(OC)C[C@@H]2O[C@@]1(C)n1c3ccccc3c3c4c(c5c6ccccc6n2c5c31)C(=O)N(C)C4` was 0.473% [at 16.5 µM].

For the compound `CC=C(C)C(=O)N[C@@H](c1ccccc1)[C@@H](O)C(=O)O[C@H]1C[C@@]2(O)[C@@H](OC(=O)c3ccccc3)[C@@H]3[C@]4(OC(C)=O)CO[C@@H]4C[C@H](O)[C@@]3(C)C(=O)[C@H](OC(C)=O)C(=C1C)C2(C)C`, the “activity change” value is 1.68%.
